The whole screen tested about 3,700 compounds, of which fewer than 10 were called active. A selection follows. Unmarked numbers belong to inactive results. The rule behind the calls is not given here.
Test: NMR binding screen, influenza A RNA promoter, Kd (AID 1637)
Conditions: NMR binding to influenza A RNA promoter

| Structure (SMILES) | Kd [mM] |
| --- | --- |
| Cc1ccccc1NC(=O)C1CC(=O)N=C(N)S1 (configuration not stated) | > 4 |
| CCN1CC2(C)CC[C@H](OC)[C@]34C2[C@H](O)C2(OCO[C@@]25C[C@H](OC)[C@H]2C[C@]3(O)C5[C@H]2O)C14 | > 4 |
| NCc1ccc(-c2ccccn2)s1 | > 4 |
| c1ccc(CCN2CCN(CCc3ccccn3)CC2)nc1 | > 4 |
| O=C(Cc1ccc(F)cc1)Nc1ncccn1 | > 4 |
| Nc1cc(=O)[nH]c(SCC(=O)Nc2nccs2)n1 | > 4 |
| O=c1[nH]c(O)c(C=NCc2cccs2)c(=O)[nH]1 | > 4 |
| COCCn1c(C)cc(O)cc1=O | > 4 |
| COC(=O)c1ccc2nc[nH]c2c1 | > 4 |
| CN1CCN(CC(=O)N2CCc3ccccc32)CC1 | > 4 |
| CC(=O)Nc1cccc(NC(=O)c2cccnc2)c1 | > 4 |
| NC(=O)C1CCN(C(=O)c2ccccc2)CC1 | > 4 |
| COc1ccc(-c2c(O)c3c(OC)c4c(cc3oc2=O)OC(C)(C)CC4)cc1 | > 4 |
| Cc1c(O)c(O)cc2c1CC=C1[C@@]2(C)CC[C@@]2(C)C3C[C@](C)(C(=O)O)CC[C@]3(C)CC[C@]12C (some centres not stated) | > 4 |
| O=C(NCc1ccc2c(c1)OCO2)c1cccs1 | > 4 |
| Cc1ccc(/C=C2/C(=O)N=C(N)N2C)s1 | > 4 |

| Structure (SMILES) | Kd [mM] |
| --- | --- |
| O=C(CSc1ncn[nH]1)c1ccccc1 | > 4 |
| Cc1cccc(CSc2nncc(=O)[nH]2)c1 | > 4 |
| O=c1c2ccccc2oc2ccc(O)cc12 | > 4 |
| Nc1cc(=O)[nH]c(=S)n1-c1ccc(F)cc1 | > 4 |
| CC1=NN2C(=N)/C(=C\c3cccs3)C(=O)N=C2S1 | > 4 |
| Cc1nc(NC2=NCCC(=O)N2)nc2ccccc12 | > 4 |
| CCOC(=O)c1ccc2c(c1)nnn2C | > 4 |
| CC1=NN(c2ccc(C)cc2)C(=O)C1 | > 4 |
| O=S1(=O)CCC2CC=CCC21 (configuration not stated) | > 4 |
| C(=N\c1nccs1)/c1cccnc1 | > 4 |
| COC(=O)Nc1nnc(-c2ccncc2)s1 | > 4 |
| O=C(NCc1cccc(Cl)c1)c1cnccn1 | > 4 |
| Nc1ccc2nsnc2c1 | > 4 |
| O=C(CNC(=O)c1ccc(F)cc1)NC1=NCCS1 | > 4 |
| NC(=S)CN1CCCC1=O | > 4 |
| Cn1nnc2cc(C(=O)Nc3cccnc3)ccc21 | > 4 |
